Test [1] in a line: antimalarial activity against Dd2 strain (AID 2302;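 active = growth inhibition above 50% at the single 2 µM test dose, taken to imply half-maximal potency below 2 µM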;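 also: 0% = DMSO untreated growth and 100% = chloroquine plus artemisinin killed control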). The following applies: P. falciparum Dd2 in RBCs, LDH growth readout, 72 h; at 2 µM; stronger effect = higher value.
Test [2] can be described thus: HepG2 cytotoxicity, primary screen, cytotoxicity control for P. falciparum antimalarial project, cell-based, ATP luminescence (AID 2303;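 active = inhibition above 50%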;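 also: 0% = DMSO wells and 100% = digitonin-killed cells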). To be noted: HepG2 viability, 24-48 h, at 10 µM, stronger effect = higher value.
The target of test [3] is L-lactate dehydrogenase (Plasmodium falciparum (isolate CDC / Honduras)) (UniProt Q27743). The test is described as follows: PfLDH activity inhibition – cell lysate, 3D7 strain, counter-screen for P. falciparum growth inhibition project (AID 2304).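 Also: 0% = vehicle and 100% = reference inhibitor.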 To be noted: P. falciparum 3D7 crude extract, LDH APAD/NBT absorbance; at 2 µM; stronger effect = higher value. In general terms: The purpose of a counterscreen is to sort out artefacts and off-target activity.
Chain of L-lactate dehydrogenase (Plasmodium falciparum (isolate CDC / Honduras)) (Q27743 whole entry, looked up): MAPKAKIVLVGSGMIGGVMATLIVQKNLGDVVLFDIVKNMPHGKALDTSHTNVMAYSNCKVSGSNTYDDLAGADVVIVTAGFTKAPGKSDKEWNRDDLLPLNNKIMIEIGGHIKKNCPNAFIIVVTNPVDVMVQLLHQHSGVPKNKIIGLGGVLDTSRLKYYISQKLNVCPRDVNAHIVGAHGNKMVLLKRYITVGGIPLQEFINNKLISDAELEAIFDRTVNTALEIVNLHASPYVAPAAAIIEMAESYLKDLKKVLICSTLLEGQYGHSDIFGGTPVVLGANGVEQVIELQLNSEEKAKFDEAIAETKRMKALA

A short description of test [4]: inhibition of 3D7 malaria parasite growth – strain 3D7 (AID 2306).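 Also: 0% = DMSO wells and 100% = chloroquine plus artemisinin control wells.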 The following applies: P. falciparum 3D7 erythrocytic growth, LDH absorbance, 72 h; at 2 µM; stronger effect = higher value.
Test [5] concerns the target Calcium-dependent protein kinase 1 (Plasmodium falciparum (isolate 3D7)) (UniProt P62344). The test is described as follows: PfCDPK1 kinase inhibitors, biochemical, TCAMS library (AID 1159585; cut-off not given, nearly all actives have IC50 up to about 0.98 µM;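 also: inhibitors leave more ATP so luminescence rises with inhibition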). The following applies: recombinant PfCDPK1, Kinase-Glo ATP depletion luminescence. Background: Kinase-Glo reads ATP consumption through a luciferase reaction.
Test [6] deals with Plasmodium falciparum protein kinase 6 (PK6, PF3D7_1337100) (UniProt Q8IDW1). The test is described as follows: PfPK6 kinase inhibitors, biochemical, TCAMS library (AID 1159586). To be noted: recombinant PfPK6, Kinase-Glo ATP depletion luminescence.
Chain of Plasmodium falciparum protein kinase 6 (PK6, PF3D7_1337100) (Q8IDW1 1-305): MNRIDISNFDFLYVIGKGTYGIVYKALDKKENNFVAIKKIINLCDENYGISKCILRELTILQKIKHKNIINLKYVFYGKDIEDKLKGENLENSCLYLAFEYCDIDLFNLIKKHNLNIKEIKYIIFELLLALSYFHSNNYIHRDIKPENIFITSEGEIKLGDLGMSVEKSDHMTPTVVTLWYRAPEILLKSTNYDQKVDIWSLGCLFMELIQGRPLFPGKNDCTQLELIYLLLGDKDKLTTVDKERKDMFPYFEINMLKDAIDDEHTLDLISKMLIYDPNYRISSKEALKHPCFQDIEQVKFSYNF
The target of test [7] is Protein kinase 7 (PK7), Plasmodium falciparum 3D7 (PF3D7_0213400) (UniProt Q7YTF7). The test is described as follows: inhibition of Plasmodium PK7 catalytic activity – biochemical, TCAMS antimalarial set, Kinase-Glo luminescence (AID 1159587). The following applies: recombinant PfPK7, Kinase-Glo ATP depletion luminescence.
Chain of Protein kinase 7 (PK7), Plasmodium falciparum 3D7 (PF3D7_0213400) (Q7YTF7 1-343): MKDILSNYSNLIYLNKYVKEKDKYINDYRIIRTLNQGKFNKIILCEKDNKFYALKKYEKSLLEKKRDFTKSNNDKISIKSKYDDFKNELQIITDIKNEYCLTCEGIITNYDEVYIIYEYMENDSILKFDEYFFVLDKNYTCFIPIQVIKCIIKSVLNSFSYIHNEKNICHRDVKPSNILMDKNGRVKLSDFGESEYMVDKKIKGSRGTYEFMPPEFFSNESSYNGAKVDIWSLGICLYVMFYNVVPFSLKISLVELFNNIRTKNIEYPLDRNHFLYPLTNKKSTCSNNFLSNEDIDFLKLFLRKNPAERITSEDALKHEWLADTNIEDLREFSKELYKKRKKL
The target in test [8] is Calcium-dependent protein kinase 4 (Plasmodium falciparum (isolate 3D7)) (UniProt Q8IBS5). The test is described as follows: PfCDPK4 kinase inhibitors, biochemical, TCAMS library (AID 1159588; cut-off not given, nearly all actives have IC50 up to about 0.91 µM). To be noted: recombinant PfCDPK4, Kinase-Glo ATP depletion luminescence.
Chain of Calcium-dependent protein kinase 4 (Plasmodium falciparum (isolate 3D7)) (Q8IBS5 whole entry, looked up): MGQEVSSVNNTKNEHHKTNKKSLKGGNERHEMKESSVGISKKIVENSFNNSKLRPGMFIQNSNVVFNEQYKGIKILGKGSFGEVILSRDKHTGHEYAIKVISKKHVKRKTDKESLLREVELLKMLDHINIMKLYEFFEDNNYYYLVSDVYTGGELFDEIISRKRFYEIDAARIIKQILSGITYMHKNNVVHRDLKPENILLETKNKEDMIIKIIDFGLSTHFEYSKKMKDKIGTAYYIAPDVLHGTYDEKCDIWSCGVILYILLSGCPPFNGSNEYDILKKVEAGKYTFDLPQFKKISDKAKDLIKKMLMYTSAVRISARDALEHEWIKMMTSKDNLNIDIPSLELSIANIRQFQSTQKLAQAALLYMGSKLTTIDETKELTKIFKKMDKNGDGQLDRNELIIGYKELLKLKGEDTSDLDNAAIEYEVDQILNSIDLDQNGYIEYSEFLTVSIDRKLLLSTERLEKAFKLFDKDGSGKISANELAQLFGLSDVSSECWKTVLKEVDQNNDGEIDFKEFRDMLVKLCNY

A number with no mark means an inactive call. For part of these data: Potency and affinity values are given separately. Activity calls are given as the source filed them. Unless noted, no rule for the calls is given here.

Chain of Calcium-dependent protein kinase 1 (Plasmodium falciparum (isolate 3D7)) (P62344 whole entry, looked up): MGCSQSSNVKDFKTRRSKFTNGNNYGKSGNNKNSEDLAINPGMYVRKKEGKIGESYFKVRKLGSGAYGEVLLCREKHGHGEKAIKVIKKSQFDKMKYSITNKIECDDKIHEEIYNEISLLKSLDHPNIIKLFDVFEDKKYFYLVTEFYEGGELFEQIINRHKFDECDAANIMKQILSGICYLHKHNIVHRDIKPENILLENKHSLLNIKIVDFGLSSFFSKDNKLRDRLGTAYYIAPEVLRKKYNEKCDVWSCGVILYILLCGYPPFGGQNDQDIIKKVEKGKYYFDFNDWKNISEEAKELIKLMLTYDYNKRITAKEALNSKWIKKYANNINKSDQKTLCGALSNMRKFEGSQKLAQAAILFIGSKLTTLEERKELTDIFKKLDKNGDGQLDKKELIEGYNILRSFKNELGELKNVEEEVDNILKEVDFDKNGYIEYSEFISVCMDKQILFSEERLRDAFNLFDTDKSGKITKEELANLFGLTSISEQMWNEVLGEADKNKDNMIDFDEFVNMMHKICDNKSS

On to `Cc1cc2ncn(-c3nccc(NCc4cccnc4)n3)c2cc1C`, for which the growth inhibition in test [1] was 98% (active); in test [4], 99% (active). Moreover, the inhibition in test [2] is -2%; in test [3] it was -4%. The outcome in test [5], in test [6], in test [7] and in test [8] was inactive.
On to `CNC(=O)c1cc(S(=O)(=O)N2CCN(c3ccccn3)CC2)cs1`, for which the growth inhibition is 100% (active) in test [1] and 99% (active) in test [4]. Moreover, the inhibition was -2% in test [2] and -3% in test [3]. In addition, the result in test [5], in test [6], in test [7] and in test [8] was inactive.
Regarding `COc1ccc(Oc2ccc(Nc3ccnc4ccc(C(F)(F)F)cc34)cc2)cc1OC`, the results for the growth inhibition in test [1] and in test [4] were 17% and 90% (active), respectively. Besides, the inhibition in test [2] is -2%; in test [3] it was 2%. In addition, the result in test [5], in test [6], in test [7] and in test [8] was inactive.
Consider `Cc1cc(=O)c(-c2ccc(Oc3cccc(OC(F)(F)F)c3)cc2)c(C)[nH]1`, for which the growth inhibition in test [1] was 96% (active); in test [4], 97% (active). For the same compound, the inhibition in test [2] is 13%; in test [3], -5%. Besides, the result in test [5], in test [6], in test [7] and in test [8] was inactive.
`CCCCCCc1cnc2nc(N)nc(N)c2c1C`: the growth inhibition in test [1] is 20%; in test [4], 93% (active). Further, the inhibition in test [2] is 67% (active); in test [3], -8%. The result in test [5], in test [6], in test [7] and in test [8] was inactive.
In the case of `CS(=O)(=O)CCNCc1ccc(-c2ccc3c(Nc4ccc(Oc5ccccn5)cc4)ccnc3c2)o1`, the results for the growth inhibition in test [1] and in test [4] were 99% (active) and 100% (active), respectively. The figures for the inhibition in test [2] and in test [3] were 0% and -7%, respectively. Also, the outcome in test [5], in test [6], in test [7] and in test [8] was inactive.
Turning to `CC1(C)N=C(N)N=C(N)N1OCCCc1ccccc1`, the growth inhibition is 94% (active) in test [1] and 96% (active) in test [4]. In addition, the inhibition in test [2] is 64% (active); in test [3], 1%. Besides, the result in test [5], in test [6], in test [7] and in test [8] was inactive.
For the compound `CC(C)(C)c1ccc(CN2CCCCC(NC(=O)c3cc(-c4ccccc4Cl)cs3)C2)cc1` (stereo not drawn), the growth inhibition in test [1] is 98% (active); in test [4], 101% (active). Further, the figures for the inhibition in test [2] and in test [3] were 3% and -1%, respectively. For the same compound, the result in test [5], in test [6], in test [7] and in test [8] was inactive.
In the case of `O=C(c1cccc(Br)c1)N1CCN(c2ccc([N+](=O)[O-])c(NC3CC3)c2)CC1`, the growth inhibition in test [1] is 100% (active); in test [4], 99% (active). Further, the inhibition in test [2] is 5%; in test [3] it was 3%. The result in test [5], in test [6], in test [7] and in test [8] was inactive.
Consider `CCc1cn2c3c(cc(C(=O)N[C@@H](Cc4cc(F)cc(F)c4)[C@H](O)CNC4CCCCC4)cc13)N(C)S(=O)(=O)CC2`, for which the values for the growth inhibition in test [1] and in test [4] were 99% (active) and 100% (active), respectively. Moreover, the inhibition is 9% in test [2] and -6% in test [3]. The outcome in test [5], in test [6], in test [7] and in test [8] was inactive.
Regarding `COc1cc2nccc(Nc3cccc(Oc4ccccc4)c3)c2cc1OC`, the growth inhibition in test [1] was 95% (active); in test [4], 102% (active). For the same compound, the inhibition in test [2] was 25%; in test [3] it was -2%. Further, the result in test [5], in test [6], in test [7] and in test [8] was inactive.
Consider `CCN(CC)CCN(Cc1ccc(-c2ccc(C(F)(F)F)cc2)cc1)C(=O)Cn1c(CCc2cccc(F)c2F)nc(=O)c2cc(F)c(F)cc21`, for which the growth inhibition in test [1] was 56% (active); in test [4] it was 100% (active). The figures for the inhibition in test [2] and in test [3] were 41% and -5%, respectively. In addition, the outcome in test [5], in test [6], in test [7] and in test [8] was inactive.
As to `Cc1ccc(C(=O)Nc2ccc(-c3nc4ccccc4[nH]3)cc2)cc1S(=O)(=O)N1CCOCC1`, the growth inhibition is 16% in test [1] and 90% (active) in test [4]. The inhibition in test [2] is 56% (active); in test [3], 4%. In addition, the outcome in test [5], in test [6], in test [7] and in test [8] was inactive.
Consider `O=C(N[C@H]1CCN(Cc2ccc(OCCCN3CCCCC3)cc2)C1)c1ccc2ccccc2c1`, for which the values for the growth inhibition in test [1] and in test [4] were 32% and 97% (active), respectively. Also, the inhibition in test [2] was 8%; in test [3], 5%. Moreover, the outcome in test [5], in test [6], in test [7] and in test [8] was inactive.
Turning to `CCn1ncc2c(N3CCCC3=O)cc(C(=O)N[C@@H](Cc3ccccc3)[C@H](O)CNC(C)(C)c3cccc(C(F)(F)F)c3)cc21`, the results for the growth inhibition in test [1] and in test [4] were 99% (active) and 98% (active), respectively. Also, the inhibition in test [2] was 10%; in test [3], 3%. The result in test [5], in test [6], in test [7] and in test [8] was inactive.
As to `N#Cc1ccc(N2CCN(Cc3ccc(-c4cccc(-c5nc6ccccc6[nH]5)c4)cc3)CC2)nc1`, the growth inhibition was 29% in test [1] and 95% (active) in test [4]. Moreover, the inhibition in test [2] is 33%; in test [3], -1%. Also, the outcome in test [5], in test [6], in test [7] and in test [8] was inactive.
Regarding `Cc1cc(Nc2ccc3c(c2)CCC3)n2ncnc2n1`, the growth inhibition in test [1] was 48%; in test [4] it was 86% (active). Besides, the inhibition was 4% in test [2] and -2% in test [3]. Besides, the result in test [5], in test [6], in test [7] and in test [8] was inactive.
Take `Fc1ccc2nc(-c3ccc(-c4ccc(CNCc5cnn(-c6ccccc6)n5)cc4)cc3)[nH]c2c1`: the figures for the growth inhibition in test [1] and in test [4] were 47% and 98% (active), respectively. Besides, the values for the inhibition in test [2] and in test [3] were 41% and 1%, respectively. In addition, the result in test [5], in test [6], in test [7] and in test [8] was inactive.
As for `Cc1cc(OCCCN2CCC(NS(=O)(=O)c3cccc(Br)c3)CC2)c2ccccc2n1`, the growth inhibition in test [1] was 28%; in test [4], 95% (active). The inhibition in test [2] is 28%; in test [3], -2%. Further, the outcome in test [5], in test [6], in test [7] and in test [8] was inactive.
Take `CCc1ccc(O)c(-c2cc(C(=O)Nc3ccc(OC)c(Cl)c3)[nH]n2)c1`: the growth inhibition in test [1] was 97% (active); in test [4], 93% (active). Moreover, the inhibition was 15% in test [2] and -1% in test [3]. Further, the outcome in test [5], in test [6], in test [7] and in test [8] was inactive.
As for `Cc1cc(O)c2c3c1C(=O)C=C1C3c3c(c(O)cc(O)c3C(=O)C1(C)C)C2=O` (stereo not drawn), the growth inhibition in test [1] was 46%; in test [4], 98% (active). Further, the inhibition in test [2] was 45%; in test [3], -3%. Further, the outcome in test [5], in test [6], in test [7] and in test [8] was inactive.

In general, inhibition refers to the relative decrease from the control value, in per cent.

(Values after PubChem BioAssay.)
